A word on the AC50: it is the concentration at which the activity in the assay is half-maximal.

Structures are written as SMILES. Results filed as inconclusive are left out. Activity calls are given as the source filed them. Unless noted, the limit is not given here; nearly all actives have AC50 up to about 30 µM.

The record followed here is PubChem BioAssay.

One assay in a line: viability loss in pontine glioma line – cell-based, SU-DIPG-IV, MIPE4.0, CellTiter-Glo, qHTS, dose response (AID 1347063).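 Also: compound exposure lasted 48 hours before the viability readout.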 The settings on record: CellTiter-Glo ATP luminescence.
As to `OCCn1cc(-c2ccc3c(c2)CC/C3=N\O)c(-c2ccncc2)n1`, the call was inactive.

`CNc1nc(Nc2ccc(C(=O)N3CCOCC3)cc2OC)ncc1Cl`: the call was inactive.

Regarding `COc1ccc(-c2cc3nccn3c(Nc3ncccc3C(N)=O)n2)cc1OC`, the AC50 is 3.32 µM (active).

As for `CC[C@H](CC#N)OC(=O)N[C@@H](C)c1cccc(NC(=O)Nc2ccc(-c3cnco3)c(OC)c2)c1`, the AC50 is 1.32 µM (active).

In the case of `O=C1NC(=O)[C@@H](c2cn3c4c(cccc24)CCC3)[C@@H]1c1c[nH]c2ccccc12`, the AC50 is 13.2 µM (active).

As for `O=C(Nc1nc2cccc(-c3ccc(CN4CCS(=O)(=O)CC4)cc3)n2n1)C1CC1`, the AC50 was 29.6 µM (active).

Take `O=C(CCCCCCC(=O)Nc1ccc([C@H]2O[C@@H](CSc3nc(-c4ccccc4)c(-c4ccccc4)o3)C[C@@H](c3ccc(CO)cc3)O2)cc1)NO`: the AC50 is 13.2 µM (active).

On to `CNC(=O)c1cc(Oc2ccc(NC(=O)Nc3ccc(Cl)c(C(F)(F)F)c3)c(F)c2)ccn1`, for which the AC50 was 13.2 µM (active).

Take `Nc1cccc(-c2cc3c(Oc4cccc(O)c4)ncnc3[nH]2)c1`: the AC50 was 11.8 µM (active).

Take `CN(C)CC(=O)N1CCC(c2ccc(NC(=O)c3ncc(C#N)[nH]3)c(C3=CCCCC3)c2)CC1`: the AC50 is 20.9 µM (active).

On to `CS(=O)(=O)N1CCc2c(-c3cnc(N)nc3)nc(N3CCOCC3)nc21`, for which the AC50 is 0.148 µM (active).

Consider `N#C/C(=C1/Nc2ccccc2S1)c1ccnc(OCc2ccc(CN3CCOCC3)cc2)n1`, for which the AC50 is 0.0209 µM (active).

For the molecule `CN1c2ccccc2C(=O)N2CCc3c([nH]c4ccccc34)C21` (stereo not given), the molecule was classed as inactive.

Regarding `O=C1[C@H](Cc2ccc(O)cc2)N2C(=O)CCN(C(=O)NCc3ccccc3)[C@H]2CN1Cc1cccc2ccccc12`, the concentration at half-maximal activity (AC50) is 3.72 µM (active).

Regarding `CCC(=C/[C@H](C)C/C=C/C(C)=C/[C@@H](C)C(=O)[C@@H](C)[C@H](O)[C@@H](C)C/C(C)=C/C(=O)O)/C=C/[C@@H]1OC(=O)C=C[C@@H]1C`, the AC50 was 0.0139 µM (active).

For `O=c1ccn([C@@H]2O[C@H](CO)[C@@H](O)[C@@H]2F)c(=O)[nH]1`, the molecule was classed as inactive.

For the molecule `CCNC(=O)Nc1ccc(-c2nc3c(c(N4CCOC[C@@H]4C)n2)CCN(C2COC2)C3)cc1`, the AC50 is 0.332 µM (active).

As for `CC(C)(O)CC(=O)NCCn1ccc2ncnc(Nc3ccc(Oc4cccc(C(F)(F)F)c4)c(Cl)c3)c21`, the AC50 is 26.4 µM (active).

As to `CC(=O)Oc1cc2c(s1)CCN(C(C(=O)C1CC1)c1ccccc1F)C2` (stereo not given), the AC50 was 16.6 µM (active).

Regarding `N#Cc1ccc(COC[C@H]2O[C@@H](n3c(NCc4ccc(Cl)c(Cl)c4)nc4c(N)ncnc43)[C@H](O)[C@@H]2O)cc1`, the AC50 is 2.35 µM (active).

In the case of `CC[C@@H]([C@H](C)O)n1ncn(-c2ccc(N3CCN(c4ccc(OCC5CO[C@@](Cn6cncn6)(c6ccc(F)cc6F)C5)cc4)CC3)cc2)c1=O` (stereo not given in full), the AC50 was 14.8 µM (active).

For `Nc1ccn([C@@H]2O[C@H](CO)[C@@H](O)C2(F)F)c(=O)n1`, the AC50 was 0.526 µM (active).

Regarding `COc1cc2ncnc(Nc3cccc(Cl)c3)c2cc1OC`, the AC50 was 18.7 µM (active).

In the case of `CNC(=O)c1cc(COc2nnc(Nc3ccc(Cl)cc3)c3ccoc23)ccn1`, the AC50 was 20.9 µM (active).

With `CO[C@@H]1[C@@H](O)[C@H](O)[C@@H](n2c3c(Cl)cccc3c3c4c(c5c6cccc(Cl)c6[nH]c5c32)C(=O)NC4=O)O[C@H]1CO`, the half-maximal activity concentration (AC50) was 0.209 µM (active).

Turning to `CNc1nccc(-c2cccnc2Oc2cc(C(=O)Nc3cccc(C(F)(F)F)c3)ccc2C)n1`, the AC50 was 13.2 µM (active).

Consider `CC(C)=CCC/C(C)=C/CC/C(C)=C/CSc1ccccc1C(=O)O`, for which the half-maximal activity concentration (AC50) was 0.526 µM (active).

For the molecule `Clc1ccc2ncc(-c3cccc(NC4CNC4)n3)n2c1`, the AC50 was 26.4 µM (active).

Another assay is described as follows: viability loss in pontine glioma line – cell-based, SU-DIPG-XIII, MIPE5.0, CellTiter-Glo, qHTS, dose response (AID 1347064; cut-off not given, nearly all actives have AC50 up to about 23 µM;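 as to AC50: cells exposed to compound for 48 hours before the viability read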). The settings on record: CellTiter-Glo ATP luminescence. Background: ATP-based viability assays read luminescence as a measure of living cells.
Regarding `CNc1nc(Nc2ccc(C(=O)N3CCOCC3)cc2OC)ncc1Cl`, the call was inactive.

For `COc1ccc(-c2cc3nccn3c(Nc3ncccc3C(N)=O)n2)cc1OC`, the AC50 was 4.68 µM (active).

On to `CC(C)(C)NC(=O)c1cncn1C1CCN(c2ccc(-c3nnc(C(F)(F)F)o3)cn2)CC1`, for which the AC50 is 5.9 µM (active).

For the molecule `Nc1cccc(-c2cc3c(Oc4cccc(O)c4)ncnc3[nH]2)c1`, the AC50 is 4.68 µM (active).

As for `CS(=O)(=O)N1CCc2c(-c3cnc(N)nc3)nc(N3CCOCC3)nc21`, the AC50 is 1.18 µM (active).

Regarding `CC(C)n1ncnc1-c1cn2c(n1)-c1ccc(O[C@@H](C)C(N)=O)cc1OCC2`, the AC50 was 1.05 µM (active).

For `Cc1c[nH]c2ncnc(N3CCC(CN)(C(=O)Nc4cccc(OC(=O)N(C)C)c4)CC3)c12`, the AC50 was 11.8 µM (active).

Turning to `Nc1ncc(C(=O)NC2CN(C(=O)C3CC3)C2)c2ccc(-c3cccc(F)c3)nc12`, the result was inactive.

For `N#C/C(=C1/Nc2ccccc2S1)c1ccnc(OCc2ccc(CN3CCOCC3)cc2)n1`, the AC50 was 14.8 µM (active).

As to `COC1=C2C[C@H](C)C[C@H](OC)[C@H](O)[C@@H](C)/C=C(/C)[C@H](OC(N)=O)[C@@H](OC)/C=C\C=C(\C)C(=O)NC(=CC1=O)C2=O`, the AC50 is 0.118 µM (active).

Regarding `O=C(O)/C(S)=C/c1ccc(I)cc1`, the molecule was classed as inactive.

For the molecule `Cc1cc(-c2nc3cc(F)ccc3s2)ccc1NC(=O)[C@@H](N)CCCCN`, the AC50 is 20.9 µM (active).

`CCn1c(=O)c(-c2ccn[nH]2)cc2c(C)nc(N)nc21`: the AC50 is 5.9 µM (active).

Regarding `C[C@@H]1Cc2c([nH]c3ccccc23)[C@@H](c2c(F)cc(/C=C/C(=O)O)cc2F)N1CC(C)(C)F`, the molecule was classed as inactive.

Consider `O=C(Nc1ccc(OC(F)(F)Cl)cc1)c1cnc(N2CC[C@@H](O)C2)c(-c2ccn[nH]2)c1`, for which the result was inactive.

`CNc1nccc(-c2cccnc2Oc2cc(C(=O)Nc3cccc(C(F)(F)F)c3)ccc2C)n1`: the concentration at half-maximal activity (AC50) was 5.9 µM (active).

For the molecule `CCCc1cc(C)[nH]c(=O)c1CNC(=O)c1cc(-c2ccnc(N3CCN(C)CC3)c2)cc2c1cnn2C(C)C`, the molecule was called inactive.
